Assay outcomes as filed in PubChem.
ALOX15 inhib – inhibitors of human 15-lipoxygenase (ALOX15) | P16050 | purified 15hLO-1, xylenol orange hydroperoxide absorbance | Potency, µM (top dose mostly 57.1 µM), without a hit: top-dose activity change, negative = inhibition, most hits filed as inhibitors | actives 1.4% (n = 74,000) | AID 887; further: on the % scale 0 is the no-effect control and ±100 the full control effect; nearly all actives have a fitted effect of over 55% in size
Target sequence (P16050 whole entry, looked up): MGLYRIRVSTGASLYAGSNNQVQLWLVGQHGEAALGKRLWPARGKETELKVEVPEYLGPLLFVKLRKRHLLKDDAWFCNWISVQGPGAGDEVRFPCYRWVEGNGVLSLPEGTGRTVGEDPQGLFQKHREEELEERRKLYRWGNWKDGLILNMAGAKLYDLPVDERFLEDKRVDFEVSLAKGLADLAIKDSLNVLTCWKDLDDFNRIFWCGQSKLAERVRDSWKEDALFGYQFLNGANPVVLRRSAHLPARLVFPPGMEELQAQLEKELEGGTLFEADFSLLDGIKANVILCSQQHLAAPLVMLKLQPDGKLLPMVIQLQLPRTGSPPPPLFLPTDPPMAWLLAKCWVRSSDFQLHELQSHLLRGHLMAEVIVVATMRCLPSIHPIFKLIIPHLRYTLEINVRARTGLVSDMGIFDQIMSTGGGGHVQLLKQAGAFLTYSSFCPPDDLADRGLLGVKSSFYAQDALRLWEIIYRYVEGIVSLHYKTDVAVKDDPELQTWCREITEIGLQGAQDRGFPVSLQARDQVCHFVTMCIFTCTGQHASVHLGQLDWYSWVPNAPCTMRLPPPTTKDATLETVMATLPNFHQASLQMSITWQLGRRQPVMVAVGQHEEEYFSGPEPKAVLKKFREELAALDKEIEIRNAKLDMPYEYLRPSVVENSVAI
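Purified human 15hLO-1 (40 nM final) in 25 mM Hepes pH 7.5, 0.01% Triton X-100 was preincubated with compound 15 min at room temperature, then reacted 6 min with 50 uM arachidonic acid; hydroperoxide detected by Fe-XO, 573/405 nm absorbance ratio.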
IkB sig inh – inhibitors of IkB signaling in ABC-DLBCL cells. ABC-DLBCL IkBa-CBG/CBR dual luciferase ratio, 4 h; response scale: scaled: untreated 0%, proteasome inhibitor 100%. Potency, µM (series often up to 57.1 µM), for inactives: at the top dose IkBa stabilization activation. actives 0.04% (n = 110,000). AID 445; active means well fitted curve in the direction sought with a large enough effect in the signal ratio, not every such curve was filed as active; inconclusive means small, poorly fitted or top-dose-only effect, or a change in a side signal; the % refers to the signal ratio;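 further: the direction sought is a rising ratio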
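In this assay, an IκBα–CBG68 fusion accumulates when IKK-driven degradation is blocked; native CBR normalizes for cell number. OCI-Ly3 cells were treated 4 h with compound and doxycycline, then green and red light read after Chroma-Glo addition.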
Tau fil binding – tau filament binding. P10636. recombinant tau filaments, thioflavin S fluorescence, 15 h; filaments grown with octadecylsulfate alongside compound. Potency, µM (highest dose often 57.1 µM), without a hit: top-dose activity change, negative = inhibition. actives 2% (n = 71,000). AID 596;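 further: on the % scale 0 is the no-effect control and ±100 the full control effect; actives lower thioflavin S fluorescence by blocking filaments or displacing dye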
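Recombinant tau protein (human, 1 uM final) plus 30 uM ODS in HEPES pH 7.4 with NaCl, DTT and thioflavine S. Compound present from the start; fluorescence at 510 nm after 15 h, 37 C.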
CRE Fsk mod – alters forskolin-stimulated CRE reporter signaling in CHO cells; actives 2.5% (n = 71,000); Potency, µM (highest dose often 38.2 µM), for the others: at the top dose activity change, negative = inhibition, hits mostly activators; CHO CRE-bla reporter (cAMP response element driving beta-lactamase), forskolin EC10, beta-lactamase ratio; active means well fitted activation curve with a large enough effect in the signal ratio, with a control signal flat, not every such curve was filed as active; inconclusive means small, poorly fitted or top-dose-only effect, or effect the other way, or a change in a side signal; the % refers to the signal ratio; further: % of control where 0% means no effect
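Forskolin analogue NKH 477 at EC10 stimulated CRE-driven beta-lactamase in CHO cells alongside compound dilution series. Beta-lactamase was measured with CCF4, excitation 405 nm, emission ratio 460/530 nm.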
Hsp90 Hop PPI – changes Hsp90-Hop TPR2A binding signal, up or down | AlphaScreen TPR2A-His6 binding biotin-Hsp90 C-terminal peptide | Potency, µM (series often up to 57 µM), without a hit: at the highest dose activity change, negative = inhibition | actives 0.44% (n = 71,000) | AID 595; active means well fitted curve in either direction with a large enough effect; inconclusive means small, poorly fitted or top-dose-only effect, or another doubt; further: on the % scale 0 is the no-effect control and ±100 the full control effect
* hit, by the source's call; i = inactive; ? = inconclusive; . = not tested or not shown; [ ] = another dose, or the depositor's remark. A selection: hits, their analogues and other compounds. The true share with any hit is near 3.6%. Unless noted, the call rests on the fitted dose curve; in most records, active means well fitted curve in the direction sought with a large enough effect; inconclusive means small, poorly fitted or top-dose-only effect, or another doubt; inactive means no such curve, though single readings can be large; an effect the other way counts as inactive or inconclusive. Potency means the concentration at half of the fitted maximal effect.

SMILES	ALOX15 inhib	IkB sig inh	Tau fil binding	CRE Fsk mod	Hsp90 Hop PPI
Cc1nn(-c2ccc(F)cc2)c(-n2cccc2)c1C(=O)NCCc1ccc(Cl)cc1	.	0.7%	.	.	.
Fc1ccc(-c2cc(C(F)(F)F)nc(NCc3ccccc3)n2)cc1	.	1.9%	.	.	.
CCOC(=O)N1CCN(c2cc(NCCC(=O)O)c3c4c(onc24)-c2ccccc2C3=O)CC1	-5.4%	?	12.6µM*	?	?
C/C(CCN1CCCCc2nc(C)c(C)cc21)=N\O[C@@H](C)c1cc(-c2c(C)cc(C)cc2C)no1	2.7%[11.4 µM]	.	.	.	.
COc1ccc(C(=O)Nc2ccc(-c3cn4ccsc4n3)cc2)cc1S(=O)(=O)N1CCOCC1	-1.3%	1.8%	58.6%	2µM*	-5.3%
Cc1ccc(C)c(NC(=O)CSc2cn(CC(=O)N3CCCCC3)c3ccccc23)c1	.	0.8%	.	.	.
COc1ccc(N2CCN(C(=O)c3ccc(NS(=O)(=O)c4ccc(F)cc4)cc3)CC2)cc1	?	?	15.8µM*	?	-22.0%
COCCN1C(=O)c2oc3ccc(C)cc3c(=O)c2C12C(=O)N(C)c1ccccc12 (stereo unspecified)	.	-0.7%	.	.	.
Cc1occc1-c1nc(-c2ccccn2)no1	0.3%	6.2%	-6.9%	9.0%	-14.3%
CCN(CC)CCCN1C(=O)C(O)=C(C(=O)c2ccco2)C1c1ccc(C)o1 (stereo unspecified)	-5.6%	0.9%	13.2%	-4.7%	-4.0%
CCN(CC)c1cccc(O)c1	-7.7%	2.6%	-5.2%	5.7%	-3.9%
FC(F)(F)c1cc(-c2ccco2)nc(NCc2cccnc2)n1	?	3.3%	20µM*	17.8%	-9.0%
Cc1c(C)n(Cc2ccc(F)cc2)c2ccc(C(=O)Nc3ccc(Cl)cc3)cc12	.	-0.4%	.	.	.
O=C(CN1C(=O)c2ccccc2C1=O)N1CCN(c2ccccn2)CC1	-2.0%	2.1%	1.7%	4.4%	-0.9%
COCCOC(=O)c1[nH]c2c(c1C)C(=O)CC(c1ccc(F)cc1)C2 (stereo unspecified)	-8.7%	-1.3%	205.3%	3.3%	-4.7%[2.3 µM]
COc1cccc(CSc2nc3n(n2)C(c2cccc(F)c2)C(C(=O)Nc2ccccc2C)=C(C)N3)c1 (stereo unspecified)	.	-2.5%	.	.	.
CCc1ccc(C2C(C(=O)Nc3ccccc3OC)=C(C)Nc3nc(SCc4ccccc4)nn32)cc1 (stereo unspecified)	.	1.8%	.	.	.
Cc1ccccc1OCC(=O)Nc1c(C)ccc2nsnc12	.	-2.6%	.	.	.
CCCc1cc(C(=O)Nc2sc(C)c(C)c2C(=O)OCC)no1	-10.1%	-2.1%	63.9%	2µM*	?
COc1ccc(CCNC(=O)c2cc3c(=O)n4cccc(C)c4nc3n(Cc3ccncc3)c2=N)cc1	-1.9%	-2.6%	3.16µM*	?	0.2%
COc1ccc(-c2nc3scc(CCNS(=O)(=O)c4ccc(C)cc4)n3n2)cc1	.	1.4%	.	.	.
c1ccc(CCc2ccccc2-c2nc(-c3cccnc3)no2)cc1	-0.5%	-2.2%	28.9%	3.16µM*	?
CCOc1cc2c(cc1OCC)C(c1ccc(O)c(OC)c1)NCC2 (stereo unspecified)	-8.9%	-2.7%	-10.1%	?	-6.2%
Clc1ccc(-c2nnc(N3CCCC3)nn2)cc1	-19.2%	3.8%	12.6µM*	4.2%	-11.6%
COC(=O)c1c(-c2ccc(F)cc2)csc1NC(=O)c1ccco1	-25.2%[11.4 µM]	-2.3%	i[11.4 µM]	0.398µM*	0.5%[11 µM]
SMILES	ALOX15 inhib	IkB sig inh	Tau fil binding	CRE Fsk mod	Hsp90 Hop PPI
O=C(Nc1nc(-c2ccco2)cs1)c1ccccc1	15.8µM*	?	?	-3.2%	-11.1%
N#Cc1cc2sc3nc4ccccc4n3c2cc1C#N	4.5%	0.2%	2.9%	5.7%	-3.4%
CSCCOC(=O)c1[nH]c2c(c1C)C(=O)CC(c1ccco1)C2 (stereo unspecified)	-15.5%	?	25.6%	7.94µM*	-4.0%
c1ccc(-c2ccc(-c3ccc(C4=NCCN4)cc3)o2)cc1	-6.1%[11.4 µM]	-4.4%[11.4 µM]	-12.3%[11.4 µM]	0.501µM*	-1.5%[11 µM]
COc1ccc(-c2nn(-c3ccccc3)cc2C(=O)O)cc1	-1.2%	8.2%	-9.3%	-5.8%	-2.8%
O=C(Nc1ccc(N2CCN(C(=O)c3ccc(Cl)cc3)CC2)cc1)c1ccc(Br)o1	-29.3%	?	25.1µM*	?	-23.0%
CCOC(=O)c1c(C)[nH]c(C)c1S(=O)(=O)N1CCC(C(=O)NCc2ccccc2Cl)CC1	.	0.2%	.	.	.
CCOc1cc2c(cc1OCC)C(c1cc(OC)c(O)c(OC)c1)NCC2 (stereo unspecified)	-16.6%	-1.6%	-6.5%	10µM*	-2.4%
Cc1cc(NO)nc(-c2ccc(Br)cc2)n1	15.8µM*	2.0%	-9.5%	-2.9%	-2.9%
COc1ccc(NC(=O)Cn2c(=O)c3ccccc3n3nncc23)c(OC)c1	.	1.9%	.	.	.
CC(=O)COc1ccc2c3c(c(=O)oc2c1)CCCC3	-12.3%	-5.3%	30.2%	15.8µM*	-2.6%
COc1cc(OC)cc(-c2cc3nc4c(c(N5CCN(c6cnccn6)CC5)n3n2)CCCC4)c1	3.9%	0.3%	28.6%	1.58µM*	0.9%
CCC12CN3CC(C)(CN(C1)C3c1c(C)n(C)c3ccccc13)C2=O (stereo unspecified)	.	0.2%	.	.	.
Cc1ccc2c(c1)-c1cc(C)nn1C(c1sccc1C)N2 (stereo unspecified)	?	?	11.4%	?	25.1µM*
CCc1cccc(-n2nnc(-c3nc(-c4ccccc4Cl)no3)c2N)c1	.	-0.5%	.	.	.
CC(C)Nc1oc(-c2cccc3ccccc23)nc1C#N	3.98µM*	-2.6%	35.7%	12.6µM*	-0.6%
Cc1oc(C)c2c(=O)ccc3c(c12)OC(N)=C(C#N)C3c1ccccc1 (stereo unspecified)	?	?	166.0%	0.251µM*	-15.9%
O=C1c2ccccc2C(=O)c2c1ccc(C(=O)O)c2-c1ccc2ccccc2c1	-17.6%[11.4 µM]	1.9%[11.4 µM]	3.16µM*	?	-17.9%[11 µM]
O=C(c1ccco1)N1CCN(C(=O)N2c3ccccc3Sc3ccccc32)CC1	-4.5%	23.4%	278.7%	1µM*	-14.8%
COc1cc(C2C(C(=O)Nc3ccccc3C)=C(C)Nc3nc(SCc4cc(C)ccc4C)nn32)ccc1O (stereo unspecified)	.	-0.4%	.	.	.
CCN1C(=O)c2c(C)nc3ccccc3c2C1=O	-9.9%	1.6%	15.8µM*	?	-5.6%
O=C(Nc1ccc(Cc2ccncc2)cc1)c1ccc(Br)o1	11.2%	2.8%	5.1%	?	-1.7%
c1ccc(-c2cnc(CSc3ncnc4sccc34)o2)cc1	15.8µM*	?	-13.0%	1.7%	4.7%
O=C(c1ccco1)N1CCN(C(=O)c2cc(-c3ccccn3)nc3ccc(Cl)cc23)CC1	?	?	10µM*	-8.5%	-27.9%
Fc1cccc(-c2cc3nc4c(c(N5CCC6(CC5)OCCO6)n3n2)CCCC4)c1	-14.4%	0.9%	4.1%	21.3%	4.6%
N#CCCn1cc(C(CC(=O)c2ccccc2)C(=O)O)c2ccccc21 (stereo unspecified)	-2.7%	1.7%	7.2%	9.2%	-1.9%
